The supplement of paper PMC13380429
Unmarked numbers belong to inactive results.

System: Vero E6 infected with SARS-CoV-2
Assay: inhibition of SARS-CoV-2 cytopathic effect; higher = more antiviral protection, active = above 15
Settings: 48 h

SMILES	inhibition of SARS-CoV-2 cytopathic effect (1 nM) [%]	inhibition of SARS-CoV-2 cytopathic effect (8.33 nM) [%]	inhibition of SARS-CoV-2 cytopathic effect (100 nM) [%]	inhibition of SARS-CoV-2 cytopathic effect (833.33 nM) [%]	inhibition of SARS-CoV-2 cytopathic effect (10000 nM)
CCCN(CCC)C(=O)C(CCC(=O)OCCCN1CCN(CCOC(=O)Cc2c(C)n(C(=O)c3ccc(Cl)cc3)c3ccc(OC)cc23)CC1)NC(=O)c1ccccc1 (stereo not given) [proglumetacin]	-3.43	-2.43	-2.86	-4.91	-12.6%
CN(C(=O)Cc1ccccc1)[C@H](CN1CCCC1)c1ccccc1	-2.98	-0.14	0.52	0.85	-1.59%
CC(C)=CCc1c(O)cc(O)c2c(=O)c(O)c(-c3ccc(C(F)(F)F)cc3)oc12	2.04	1.52	3.93	2.83	2.95%
Cc1cccc(CN2CCN(C(c3ccccc3)c3ccc(Cl)cc3)CC2)c1 (stereo not given) [meclizine]	4.53	3.44	2.18	4.25	3.46%
CN=c1nc(-c2ccccc2)n(-c2ccccc2)s1	1.73	0.95	-0.38	0.89	-1.43%
O=C(Nc1ccccc1)OCC(CN1CCCCC1)OC(=O)Nc1ccccc1 (stereo not given) [diperodon]	0.17	-0.37	0.05	-2.3	-5.11%
CC1(C)O[C@H]2CC(=O)OC[C@]23[C@H]2CC[C@@]4(C)[C@H](c5ccoc5)OC(=O)[C@H]5O[C@]54[C@]2(C)C(=O)C[C@@H]13 [limonin]	-0.51	-0.42	-2.25	-1.69	-2.49%
COc1ccc(-c2cc(=O)c3c(O)c(OC)c(O)cc3o2)cc1OC [eupatilin]	1.23	-0.46	0.38	1.92	2.58%
COc1ccc(-c2cc(=O)c3c(O)cc(O)cc3o2)cc1O [diosmetin]	-0.61	-0.9	-1.66	-3.02	2.95%
COc1cc2c(c(OC)c1OC)-c1c(cc3c(c1OC)OCO3)CC(C)C(C)C2 (stereo not given) [schisandrin-B]	-1.41	-0.34	-0.03	-1.73	-1.42%
C[C@@H](NC(=O)[C@@H](N)Cc1ccc(O)cc1)C(=O)NCC(=O)N(C)[C@@H](Cc1ccccc1)C(=O)N[C@H](CO)CC[S+](C)[O-] (stereo not given in full)	-0.57	-1.1	-1.84	-0.24	0.65%
O=C(NC(Cc1cc(=O)[nH]c2ccccc12)C(=O)O)c1ccc(Cl)cc1 (stereo not given) [rebamipide]	-0.87	2.6	4.52	2.91	1.77%
CC(C)c1onc(-c2c(Cl)cccc2Cl)c1COc1ccc(/C=C/c2cccc(C(=O)O)c2)c(Cl)c1	0.86	0.15	-0.17	0.5	0.01%
Nc1ncnc2c1C(=O)N(c1ccc([C@H]3CC[C@H](CC(=O)O)CC3)cc1)CCO2	4.58	2.44	-0.31	5.58	4.43%
OC[C@H]1NCC[C@@H](O)[C@@H]1O [fagomine]	-1.09	1.34	1.02	2.42	0.75%
O=C(O)C1=CO[C@@H](O[C@@H]2O[C@H](CO)[C@@H](O)[C@H](O)[C@H]2O)[C@@H]2C(CO)=CC[C@H]12 [Geniposidic acid]	-0.41	3.01	0.36	-1.23	1.07%
CC1(C)S[C@@H]2[C@H](NC(=O)[C@H](C(=O)O)c3ccsc3)C(=O)N2[C@H]1C(=O)O [ticarcillin]	-0.59	-1.04	-1.79	0.92	-2.66%
COc1cccc2c1C(=O)c1c(O)c3c(c(O)c1C2=O)C[C@@](O)(/C(CO)=N/NC(=O)CCCCCN1C(=O)C=CC1=O)C[C@@H]3O[C@H]1C[C@H](N)[C@H](O)[C@H](C)O1 [aldoxorubicin]	-2.6	-0.32	0.6	4.67	-1.37%
COC(F)(F)C(Cl)Cl [methoxyflurane]	0.46	5.27	4.68	0.29	-1.64%

SMILES	inhibition of SARS-CoV-2 cytopathic effect (1 nM) [%]	inhibition of SARS-CoV-2 cytopathic effect (8.33 nM) [%]	inhibition of SARS-CoV-2 cytopathic effect (100 nM) [%]	inhibition of SARS-CoV-2 cytopathic effect (833.33 nM) [%]	inhibition of SARS-CoV-2 cytopathic effect (10000 nM)
COC(=O)C(Cc1ccc(OCCn2c(=O)sc3cc(C(=O)c4ccccc4)ccc32)cc1)C(=O)OC	-0.38	2.25	-1.78	-1.22	0.02%
CC(=O)Nc1ccc(O)cc1 [paracetamol]	-0.44	1.77	-0.22	0.33	-2.2%
C=C(C)[C@@H]1[C@H]2OC(=O)[C@@H]1[C@]1(O)C[C@H]3O[C@]34C(=O)O[C@H]2[C@]14C [picrotoxinin]	-2.53	-1.67	-2.12	-3.39	-2.53%
CCc1nn(CCCN2CCN(c3cccc(Cl)c3)CC2)c(=O)n1CCOc1ccccc1 [nefazodone]	-0.85	0.31	-12.7	0.6	-2.21%
COc1cc2ncnc(Nc3cccc(Cl)c3F)c2cc1OC(=O)N1CCN(C)C[C@H]1C	1.89	2.48	-1.03	-2.96	-9.49%
COc1ccc(C(=O)C2CCN(CC(=O)N(Cc3nc4c(c(=O)[nH]3)COCC4)CC3CC3)CC2)cc1	1.44	-0.07	-1.36	1.12	-1.65%
CCCc1c(OCCCCc2nnn[nH]2)ccc(C(C)=O)c1O [tomelukast]	-8.82	-9.23	-10	-8.13	-6.02%
Cc1ccc(/C(=C\CN2CCCC2)c2cccc(/C=C/C(=O)O)n2)cc1 [acrivastine]	0.5	-0.13	0.75	6.14	1.35%
c1ccc2c(c1)CCCc1cc(NCCN3CCOCC3)nnc1-2	0.07	1.77	1.8	1.51	0.84%
N[C@@H](CCNCc1ccc(Cl)cc1)C(=O)N1CCCCC1	0.82	-0.55	-2.08	-1.49	-1.28%
CCCN1CCC[C@@H]2Cc3n[nH]cc3C[C@H]21 [quinpirol-(-)]	-2.17	2.95	0.48	-2.24	-0.87%
Cc1ccc2c(=O)c3cccc(CC(=O)O)c3oc2c1C	4.48	0.61	1.92	-1.05	1.59%
CC(=O)OCC1=C(C(=O)O)N2C(=O)[C@@H](NC(=O)CS/C(=N/C(C)C)NC(C)C)[C@H]2SC1 [cefathiamidine]	-0.52	-0.04	1.14	0.34	0.26%
O=C(O)C1=CCCNC1 [guvacine]	2	5.07	3.21	6.87	6.39%
FC(F)(F)Oc1ccc2nc(-c3ccc(OCCOCCOc4ccc(-c5nc6ccc(OC(F)(F)F)cc6[nH]5)nc4)cn3)[nH]c2c1	-0.41	1.44	0.99	3.47	-6.61%
C=C[C@]1(C)C[C@@H](OC(=O)CS[C@@H]2C[C@H]3CC[C@@H](C2)N3C)[C@]2(C)[C@H](C)CC[C@]3(CCC(=O)[C@H]32)[C@@H](C)[C@@H]1O [retapamulin]	-0.46	2.42	1.21	1.93	-0.87%
COc1ccccc1N1CCN(CCCCN2C(=O)c3ccccc3C2=O)CC1	-0.49	-1.04	2.68	1.7	4.74%
O=C1C=C2C=C[C@@H]3C[C@@]2(O1)[C@H]1CCCCN31 [securinine]	0.7	3.64	2.11	7.21	18.4% (active)
CC12CC3CC(C)(C1)CC(N)(C3)C2 [memantine]	0.45	0.23	1.56	2	-1.57%
